This is part of a sample that, as a whole, favours compounds with a hit. Of some 79,000 tested, about 15% had one in any assay. Calls of active or inactive are those of the source. Rule as the data show it: active = growth inhibition above about 70%; inactive = the rest.
What was measured:
[1] = NCI Yeast Anticancer Drug Screen. Data for the rad52 strain (AID 147);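 also: 0% = growth of vehicle-treated control cultures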; settings: S. cerevisiae rad52 mutant growth inhibition, active compounds read high
Summary of the method: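 Measured: yeast growth inhibition. System: strain with a defined DNA damage repair alteration. Reference: vehicle-treated control cultures.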

[2] = NCI Yeast Anticancer Drug Screen. Data for the wt1 strain (AID 149);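 also: 0% = growth of vehicle-treated wt1 cultures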; settings: S. cerevisiae wt1 strain (SPY 50644) growth inhibition, active compounds read high
Summary of the method: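 Vehicle-normalised growth inhibition; strain wt1; compound exposure.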

[3] = NCI Yeast Anticancer Drug Screen. Data for the rad50EPP+ strain (AID 151);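 also: 0% = growth of vehicle-treated control cultures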; settings: S. cerevisiae rad50 mutant strain, active compounds read high
Summary of the method: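 One strain with a rad50 alteration (rad50EPP+) was compound-treated, its growth then compared to that of vehicle controls.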

[4] = NCI Yeast Anticancer Drug Screen. Data for the mgt1 strain (AID 153); settings: S. cerevisiae mgt1 mutant growth inhibition, active compounds read high
Summary of the method: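 After exposure of the mgt1 yeast mutant to compound, growth was measured and reported as inhibition compared with vehicle controls.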

[5] = NCI Yeast Anticancer Drug Screen. Data for the rad50 strain (AID 155);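 also: 0% = growth of vehicle-only cultures of the same strain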; settings: S. cerevisiae rad50 strain growth inhibition, active compounds read high
Summary of the method: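 A DNA repair-deficient yeast mutant serves as the test organism; compound-induced growth inhibition is calculated against vehicle-treated cells.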

[6] = NCI Yeast Anticancer Drug Screen. Data for the mec2-1 strain (AID 157); settings: S. cerevisiae mec2-1 strain, active compounds read high
Summary of the method: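 Test agents were screened against the mec2-1 yeast strain, with defined DNA repair or cell cycle alteration. Growth was scored as inhibition against vehicle-only controls.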

[7] = NCI Yeast Anticancer Drug Screen. Data for the rad14 strain (AID 159);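 also: 0% = growth of vehicle-treated control cultures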; settings: S. cerevisiae rad14 strain growth inhibition, active compounds read high
Summary of the method: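 Vehicle-treated cultures served as the baseline for growth inhibition of a DNA repair-mutant yeast strain exposed to each compound.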

[8] = NCI Yeast Anticancer Drug Screen. Data for the sgs1 mgt1 strain (AID 161);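 also: 0% = growth of cultures given vehicle only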; settings: S. cerevisiae sgs1 mgt1 strain, active compounds read high
Summary of the method: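 Genetically altered yeast, compound exposure, growth inhibition relative to vehicle.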

[9] = NCI Yeast Anticancer Drug Screen. Data for the CLN2oe strain (AID 163);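 also: 0% = growth of vehicle-only control cultures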; settings: S. cerevisiae CLN2oe strain, active compounds read high
Summary of the method: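 Here, growth inhibition in a cell-cycle-altered yeast strain after compound exposure was quantified against vehicle control growth.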

[10] = NCI Yeast Anticancer Drug Screen. Data for the cln2 rad14 strain (AID 165);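 also: 0% = growth equal to vehicle treated cultures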; settings: S. cerevisiae cln2 rad14 strain, active compounds read high
Summary of the method: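 Growth of compound-exposed yeast (cln2 rad14 genotype) measured and expressed as inhibition relative to vehicle.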

[11] = NCI Yeast Anticancer Drug Screen. Data for the bub3 strain (AID 167); settings: S. cerevisiae bub3 mutant strain, active compounds read high
Summary of the method: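 Inhibition values come from growth of compound-treated mutant yeast normalised to vehicle-treated controls.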

[12] = NCI Yeast Anticancer Drug Screen. Data for the wt2 strain (AID 169);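 also: 0% = growth of vehicle-treated yeast cultures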; settings: S. cerevisiae wt2 strain growth inhibition, active compounds read high
Summary of the method: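 Genetically defined yeast strains from a DNA-repair/cell-cycle panel were used. Compound-exposed yeast growth was measured, and the inhibition was calculated relative to vehicle treatment.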

[13] = NCI Yeast Anticancer Drug Screen. Data for the mlh1 strain (AID 171);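 also: 0% = growth of vehicle-treated control cultures of the same strain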; settings: S. cerevisiae mlh1 strain growth inhibition, active compounds read high
Summary of the method: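 Here the genetically defined yeast mutant is grown with each compound, and the extent to which its growth falls below that of vehicle-exposed cells is reported.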

[14] = NCI Yeast Anticancer Drug Screen. Data for the sgs1 strain (AID 173);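 also: 0% = growth of vehicle-only control cultures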; settings: S. cerevisiae sgs1 mutant, active compounds read high
Summary of the method: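 Relative growth inhibition, referenced to vehicle, was determined in a yeast strain with a defined alteration affecting DNA damage repair or cell cycle control after compound exposure.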

[15] = NCI Yeast Anticancer Drug Screen. Data for the mlh1 rad18 strain (AID 175); settings: S. cerevisiae mlh1 rad18 strain growth inhibition, active compounds read high
Summary of the method: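 In this whole-cell yeast screen, a strain with altered DNA damage repair is challenged with compound, and its growth is measured against matched vehicle-treated controls.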

[16] = NCI Yeast Anticancer Drug Screen. Data for the rad18 strain (AID 177); settings: S. cerevisiae rad18 mutant growth inhibition, active compounds read high
Summary of the method: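 Screen uses a yeast strain with a defined lesion in DNA damage repair; compound effect is read as loss of growth compared to untreated vehicle cultures.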

[17] = at 5.0 µM (retest, dose inferred, filed as 0.5)
[18] = at 50.0 µM (retest, dose inferred, filed as 5.0)

Measured: growth inhibition

O=C1C(CCSc2ccccc2)C(=O)N(c2ccccc2)C1c1ccccc1 (stereo unspecified)
inactive: [1]; at 1.2 µM 23% | [1]; at 3.7 µM 24% | [1]; at 11.0 µM 49% | [2]; at 1.2 µM -32% | [2]; at 3.7 µM -14% | [2]; at 11.0 µM 17% | [3]; at 1.2 µM -4% | [3]; at 3.7 µM -12% | [3]; at 11.0 µM -15% | [3]; at 33.0 µM 0% | [3]; at 100.0 µM -11% | [4]; at 1.2 µM 8% | [4]; at 3.7 µM -18% | [4]; at 11.0 µM 8% | [5]; at 1.2 µM 12% | [5]; at 3.7 µM 17% | [5]; [17] 28% | [5]; at 11.0 µM 35% | [6]; at 1.2 µM 11% | [6]; at 3.7 µM 13% | [6]; [17] 47% | [6]; at 11.0 µM 29% | [7]; at 1.2 µM -4% | [7]; at 3.7 µM -21% | [7]; at 11.0 µM 2% | [8]; [17] -3% | [9]; at 1.2 µM -8% | [9]; at 3.7 µM 2% | [9]; at 11.0 µM 48% | [10]; [17] 33% | [11]; at 1.2 µM 7% | [11]; at 3.7 µM 20% | [11]; [17] 25% | [11]; at 11.0 µM 46% | [12]; at 1.2 µM -5% | [12]; at 3.7 µM -4% | [12]; at 11.0 µM 22% | [13]; at 1.2 µM 1% | [13]; at 3.7 µM -14% | [13]; at 11.0 µM 28% | [14]; at 1.2 µM 7% | [14]; at 3.7 µM 15% | [14]; at 11.0 µM 44% | [15]; [17] 44% | [16]; at 1.2 µM -15% | [16]; at 3.7 µM -3% | [16]; at 11.0 µM 24%
active: [1]; at 33.0 µM 96% | [1]; at 100.0 µM 89% | [2]; at 33.0 µM 96% | [2]; at 100.0 µM 88% | [4]; at 33.0 µM 97% | [4]; at 100.0 µM 89% | [5]; at 33.0 µM 96% | [5]; [18] 85% | [5]; at 50.0 µM 90.9% | [5]; at 100.0 µM 89% | [6]; at 33.0 µM 95% | [6]; [18] 99% | [6]; at 50.0 µM 91.4% | [6]; at 100.0 µM 90% | [7]; at 33.0 µM 93% | [7]; at 100.0 µM 87% | [8]; [18] 99% | [8]; at 50.0 µM 92.3% | [9]; at 33.0 µM 95% | [9]; at 100.0 µM 85% | [10]; [18] 97% | [10]; at 50.0 µM 91.2% | [11]; at 33.0 µM 96% | [11]; [18] 98% | [11]; at 50.0 µM 90.7% | [11]; at 100.0 µM 88% | [12]; at 33.0 µM 95% | [12]; at 100.0 µM 90% | [13]; at 33.0 µM 95% | [13]; at 100.0 µM 90% | [14]; at 33.0 µM 96% | [14]; at 100.0 µM 87% | [15]; [18] 87% | [15]; at 50.0 µM 90.2% | [16]; at 33.0 µM 95% | [16]; at 100.0 µM 89%

COC(=O)/C(C#N)=C\NC(=S)C(N)=S
inactive: [1]; at 1.2 µM -6% | [1]; at 3.7 µM 24% | [2]; at 1.2 µM 8% | [2]; at 3.7 µM 26% | [2]; at 11.0 µM 54% | [3]; at 1.2 µM -24% | [3]; at 3.7 µM -24% | [3]; at 11.0 µM 2% | [3]; at 33.0 µM 64% | [4]; at 1.2 µM 9% | [4]; at 3.7 µM 21% | [5]; at 1.2 µM 12% | [5]; at 3.7 µM 30% | [5]; [17] 2% | [6]; at 1.2 µM -5% | [6]; at 3.7 µM 24% | [6]; [17] -1% | [7]; at 1.2 µM 4% | [7]; at 3.7 µM 15% | [8]; [17] 13% | [9]; at 1.2 µM 21% | [9]; at 3.7 µM 40% | [10]; [17] 22% | [11]; at 1.2 µM 24% | [11]; at 3.7 µM 34% | [11]; [17] 4% | [12]; at 1.2 µM -6% | [12]; at 3.7 µM 10% | [12]; at 11.0 µM 40% | [13]; at 1.2 µM 17% | [13]; at 3.7 µM 32% | [14]; at 1.2 µM 9% | [14]; at 3.7 µM 25% | [15]; [17] 50% | [16]; at 1.2 µM -4% | [16]; at 3.7 µM 16% | [16]; at 11.0 µM 53%
active: [1]; at 11.0 µM 86% | [1]; at 33.0 µM 99% | [1]; at 100.0 µM 98% | [2]; at 33.0 µM 99% | [2]; at 100.0 µM 98% | [3]; at 100.0 µM 97% | [4]; at 11.0 µM 79% | [4]; at 33.0 µM 99% | [4]; at 100.0 µM 98% | [5]; at 11.0 µM 90% | [5]; at 33.0 µM 98% | [5]; [18] 98% | [5]; at 50.0 µM 88.5% | [5]; at 100.0 µM 97% | [6]; at 11.0 µM 98% | [6]; at 33.0 µM 99% | [6]; [18] 99% | [6]; at 50.0 µM 93.2% | [6]; at 100.0 µM 98% | [7]; at 11.0 µM 98% | [7]; at 33.0 µM 99% | [7]; at 100.0 µM 98% | [8]; [18] 98% | [8]; at 50.0 µM 91.1% | [9]; at 11.0 µM 96% | [9]; at 33.0 µM 100% | [9]; at 100.0 µM 98% | [10]; [18] 99% | [10]; at 50.0 µM 89.5% | [11]; at 11.0 µM 99% | [11]; at 33.0 µM 99% | [11]; [18] 99% | [11]; at 50.0 µM 91.3% | [11]; at 100.0 µM 98% | [12]; at 33.0 µM 99% | [12]; at 100.0 µM 98% | [13]; at 11.0 µM 98% | [13]; at 33.0 µM 99% | [13]; at 100.0 µM 98% | [14]; at 11.0 µM 86% | [14]; at 33.0 µM 99% | [14]; at 100.0 µM 98% | [15]; [18] 98% | [15]; at 50.0 µM 89.3% | [16]; at 33.0 µM 99% | [16]; at 100.0 µM 98%

CC1=COC2=C(C)C(=O)C(=O)c3c(C)ccc1c32
inactive: [1]; at 1.2 µM 20% | [1]; at 3.7 µM 23% | [1]; at 11.0 µM 30% | [1]; at 33.0 µM 68% | [2]; at 1.2 µM 30% | [2]; at 3.7 µM 38% | [2]; at 11.0 µM 45% | [3]; at 1.2 µM 2% | [3]; at 3.7 µM 7% | [3]; at 11.0 µM 19% | [3]; at 33.0 µM 42% | [3]; at 100.0 µM 60% | [4]; at 1.2 µM 41% | [4]; at 3.7 µM 28% | [4]; at 11.0 µM 37% | [5]; at 1.2 µM 34% | [5]; at 3.7 µM 39% | [5]; [17] 25% | [5]; at 11.0 µM 53% | [5]; [18] 47% | [6]; at 1.2 µM 43% | [6]; at 3.7 µM 40%
active: [1]; at 100.0 µM 93% | [2]; at 33.0 µM 77% | [2]; at 100.0 µM 96% | [4]; at 33.0 µM 89% | [4]; at 100.0 µM 94% | [5]; at 33.0 µM 85% | [5]; at 50.0 µM 88.3% | [5]; at 100.0 µM 93%

Reference: PubChem BioAssay (NCI)
